Test results: the supplement of paper PMC10849652
The full data set covers some 7,900 targets. This sample favours those with a hit. About 0.6% of all pairs of compound and target were hits. Unmarked numbers belong to inactive results.

What was measured:
Test in all cases: log2 fold change, soluble protein after heating vs DMSO (PISA); higher = thermal stabilisation; K562 cells, 10 uM, 30 min; active = over 0.2 and 3.5 SD of the protein, either way, in both replicates (recomputed)
IRAK-1-4 Inhibitor I = compound: C1COCCN1CCN2C3=CC=CC=C3N=C2NC(=O)C4=CC(=CC=C4)[N+](=O)[O-] [IRAK-1-4 Inhibitor I]
How it was run: (§1)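 K562 cells at 2×10^6 cells/mL were treated for 30 min with 10 μM compound, and aliquots were heated for 3 min over 48°C-58°C before pooling. Extraction used PBS with 0.5% NP-40 at 4°C, and soluble protein was the supernatant after 21,000xg for 90 min, measured by TMTpro 16plex LC-MS/MS with channel sums equalised. Thermal stability values, relative to control samples and from duplicates, are log2 fold changes.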

ibrutinib = compound: C=CC(=O)N1CCC[C@@H](n2nc(-c3ccc(Oc4ccccc4)cc3)c3c(N)ncnc32)C1 [ibrutinib]
How it was run: as §1

[1] = compound: CC(=O)c1cnc2ccc(-c3cc(Cl)c(O)c(Cl)c3)nc2c1N[C@H]1CC[C@H](CN(C)C)CC1
How it was run: as §1

ralimetinib = compound: CC(C)(C)Cn1c(N)nc2ccc(-c3[nH]c(C(C)(C)C)nc3-c3ccc(F)cc3)nc21 [ralimetinib]
How it was run: as §1

[2] = compound: CC(C)(O)CC(=O)NCCn1ccc2ncnc(Nc3ccc(Oc4cccc(C(F)(F)F)c4)c(Cl)c3)c21
How it was run: as §1

[3] = compound: CC(C)C1=C2N=C(C=C(N2N=C1)NCC3=CC=CC=C3)NCCCCCCN
How it was run: as §1

[4] = compound: CC(C)C[C@@H](C=O)NC(=O)[C@H](CC(C)C)NC(=O)[C@H](CC(C)C)NC(=O)OCc1ccccc1
How it was run: as §1

pinometostat = compound: CC(C)N(C[C@H]1O[C@@H](n2cnc3c(N)ncnc32)[C@H](O)[C@@H]1O)[C@H]1C[C@@H](CCc2nc3cc(C(C)(C)C)ccc3[nH]2)C1 [pinometostat]
How it was run: as §1

[5] = compound: CC1=C(C(CC(=O)N1)C2=CC=C(C=C2)C(F)(F)F)C(=O)NC3=C(C=C4C(=C3)C=NN4)F
How it was run: as §1

[6] = compound: CC1=C(C2=C(C=C1)C(=O)C3=CC=CC=C3N2CCCN)C
How it was run: as §1

[7] = compound: CC1=C(C=C(C=C1)NC(=O)C2=CC(=CC=C2)C(C)(C)C#N)NC3=CC4=C(C=C3)N=CN(C4=O)C
How it was run: as §1

[8] = compound: CC1=C(C=C(C=C1)NC(=O)C2=CC(=CC=C2)N(C)C)NC(=O)C3=CC=C(C=C3)O
How it was run: as §1

[9] = compound: CC1=CC=C(C=C1)SC2=C3C=C(SC3=CN=C2)C(=O)N
How it was run: as §1

[10] = compound: CC1=NC(=CC=C1)C2=C(N=C(N2)C(C)(C)C)C3=CC4=NC=CN=C4C=C3
How it was run: as §1

Nexturastat A = compound: CCCCN(Cc1ccc(C(=O)NO)cc1)C(=O)Nc1ccccc1 [Nexturastat A]
How it was run: as §1

vemurafenib = compound: CCCS(=O)(=O)Nc1ccc(F)c(C(=O)c2c[nH]c3ncc(-c4ccc(Cl)cc4)cc23)c1F [vemurafenib]
How it was run: as §1

[11] = compound: CCCS(=O)(=O)Nc1ccc(F)c(C(=O)c2c[nH]c3ncc(Cl)cc23)c1F
How it was run: as §1

[12] = compound: CCCc1cc(C)[nH]c(=O)c1CNC(=O)c1cc(-c2ccnc(N3CCN(C)CC3)c2)cc2c1cnn2C(C)C
How it was run: as §1

givinostat = compound: CCN(CC)Cc1ccc2cc(COC(=O)Nc3ccc(C(=O)NO)cc3)ccc2c1 [givinostat]
How it was run: as §1

barasertib = compound: CCN(CCCOc1ccc2c(Nc3cc(CC(=O)Nc4cccc(F)c4)[nH]n3)ncnc2c1)CCOP(=O)(O)O [barasertib]
How it was run: as §1

Sequence of UniProt O94925 (O94925 whole entry, looked up): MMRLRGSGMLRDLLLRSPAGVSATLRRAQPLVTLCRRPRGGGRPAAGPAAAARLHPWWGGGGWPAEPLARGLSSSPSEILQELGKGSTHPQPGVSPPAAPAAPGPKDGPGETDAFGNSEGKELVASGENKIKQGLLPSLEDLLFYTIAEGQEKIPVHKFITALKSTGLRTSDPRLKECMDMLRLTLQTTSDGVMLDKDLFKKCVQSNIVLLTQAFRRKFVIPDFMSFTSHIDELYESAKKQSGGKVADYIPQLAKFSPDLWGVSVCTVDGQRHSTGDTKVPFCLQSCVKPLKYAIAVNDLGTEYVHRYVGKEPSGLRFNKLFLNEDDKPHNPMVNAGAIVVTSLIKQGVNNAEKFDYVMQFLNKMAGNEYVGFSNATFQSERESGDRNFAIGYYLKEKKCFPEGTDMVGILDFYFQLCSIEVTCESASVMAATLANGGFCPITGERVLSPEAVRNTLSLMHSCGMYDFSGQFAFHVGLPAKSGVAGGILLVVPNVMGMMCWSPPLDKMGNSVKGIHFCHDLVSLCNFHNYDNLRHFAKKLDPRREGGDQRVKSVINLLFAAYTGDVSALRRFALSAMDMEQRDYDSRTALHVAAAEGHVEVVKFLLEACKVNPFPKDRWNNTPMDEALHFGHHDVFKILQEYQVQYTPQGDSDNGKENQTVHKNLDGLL
Sequence of UniProt Q53R41 (Q53R41 whole entry, looked up): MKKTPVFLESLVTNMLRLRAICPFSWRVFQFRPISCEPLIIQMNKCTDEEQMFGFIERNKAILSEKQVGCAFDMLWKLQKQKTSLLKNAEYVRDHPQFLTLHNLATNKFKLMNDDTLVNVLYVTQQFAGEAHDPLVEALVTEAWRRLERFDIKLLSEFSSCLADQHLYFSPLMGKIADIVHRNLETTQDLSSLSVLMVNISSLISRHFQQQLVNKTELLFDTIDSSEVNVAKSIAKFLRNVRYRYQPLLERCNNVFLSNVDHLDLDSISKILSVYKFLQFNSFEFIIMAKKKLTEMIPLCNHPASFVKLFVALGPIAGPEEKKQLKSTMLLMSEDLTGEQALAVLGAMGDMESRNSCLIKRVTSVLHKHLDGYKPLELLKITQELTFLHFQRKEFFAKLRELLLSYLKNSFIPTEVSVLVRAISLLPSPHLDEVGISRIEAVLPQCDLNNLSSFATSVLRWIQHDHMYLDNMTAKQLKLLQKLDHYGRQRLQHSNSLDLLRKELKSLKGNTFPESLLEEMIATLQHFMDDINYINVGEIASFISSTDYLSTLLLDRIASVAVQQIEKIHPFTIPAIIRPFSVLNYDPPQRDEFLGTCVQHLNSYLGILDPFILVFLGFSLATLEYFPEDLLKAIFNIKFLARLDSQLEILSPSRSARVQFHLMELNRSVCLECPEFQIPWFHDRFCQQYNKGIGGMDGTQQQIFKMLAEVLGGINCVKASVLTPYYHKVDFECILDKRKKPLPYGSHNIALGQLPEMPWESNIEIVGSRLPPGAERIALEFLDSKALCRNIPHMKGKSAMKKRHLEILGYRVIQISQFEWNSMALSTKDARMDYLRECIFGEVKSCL
Sequence of UniProt Q9Y692 (Q9Y692 whole entry, looked up): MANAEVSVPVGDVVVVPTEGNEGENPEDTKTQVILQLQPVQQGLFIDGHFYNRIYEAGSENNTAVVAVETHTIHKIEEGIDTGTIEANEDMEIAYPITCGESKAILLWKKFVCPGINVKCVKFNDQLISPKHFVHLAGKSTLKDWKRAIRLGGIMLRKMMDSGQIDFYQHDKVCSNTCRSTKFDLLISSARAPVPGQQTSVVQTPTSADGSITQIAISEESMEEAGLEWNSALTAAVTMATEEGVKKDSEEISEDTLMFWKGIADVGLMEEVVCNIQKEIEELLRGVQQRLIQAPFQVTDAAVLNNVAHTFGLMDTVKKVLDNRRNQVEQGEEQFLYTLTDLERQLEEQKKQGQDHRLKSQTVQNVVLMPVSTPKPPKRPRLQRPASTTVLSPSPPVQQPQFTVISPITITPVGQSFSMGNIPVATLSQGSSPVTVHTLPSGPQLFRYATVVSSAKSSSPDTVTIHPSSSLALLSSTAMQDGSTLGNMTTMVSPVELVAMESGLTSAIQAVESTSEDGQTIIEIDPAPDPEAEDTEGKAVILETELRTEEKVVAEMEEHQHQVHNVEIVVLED
Sequence of UniProt P52655 (P52655 whole entry, looked up): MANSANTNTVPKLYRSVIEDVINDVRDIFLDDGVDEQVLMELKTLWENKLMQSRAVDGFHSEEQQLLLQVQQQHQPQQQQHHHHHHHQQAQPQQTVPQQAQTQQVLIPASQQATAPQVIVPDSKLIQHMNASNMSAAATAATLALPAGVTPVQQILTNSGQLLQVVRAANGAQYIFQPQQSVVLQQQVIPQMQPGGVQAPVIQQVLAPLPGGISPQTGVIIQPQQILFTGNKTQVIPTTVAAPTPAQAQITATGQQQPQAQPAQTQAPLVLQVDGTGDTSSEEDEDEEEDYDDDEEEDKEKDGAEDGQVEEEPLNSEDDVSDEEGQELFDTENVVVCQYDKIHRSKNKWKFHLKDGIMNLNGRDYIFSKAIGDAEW
Sequence of UniProt O75146 (O75146 whole entry, looked up): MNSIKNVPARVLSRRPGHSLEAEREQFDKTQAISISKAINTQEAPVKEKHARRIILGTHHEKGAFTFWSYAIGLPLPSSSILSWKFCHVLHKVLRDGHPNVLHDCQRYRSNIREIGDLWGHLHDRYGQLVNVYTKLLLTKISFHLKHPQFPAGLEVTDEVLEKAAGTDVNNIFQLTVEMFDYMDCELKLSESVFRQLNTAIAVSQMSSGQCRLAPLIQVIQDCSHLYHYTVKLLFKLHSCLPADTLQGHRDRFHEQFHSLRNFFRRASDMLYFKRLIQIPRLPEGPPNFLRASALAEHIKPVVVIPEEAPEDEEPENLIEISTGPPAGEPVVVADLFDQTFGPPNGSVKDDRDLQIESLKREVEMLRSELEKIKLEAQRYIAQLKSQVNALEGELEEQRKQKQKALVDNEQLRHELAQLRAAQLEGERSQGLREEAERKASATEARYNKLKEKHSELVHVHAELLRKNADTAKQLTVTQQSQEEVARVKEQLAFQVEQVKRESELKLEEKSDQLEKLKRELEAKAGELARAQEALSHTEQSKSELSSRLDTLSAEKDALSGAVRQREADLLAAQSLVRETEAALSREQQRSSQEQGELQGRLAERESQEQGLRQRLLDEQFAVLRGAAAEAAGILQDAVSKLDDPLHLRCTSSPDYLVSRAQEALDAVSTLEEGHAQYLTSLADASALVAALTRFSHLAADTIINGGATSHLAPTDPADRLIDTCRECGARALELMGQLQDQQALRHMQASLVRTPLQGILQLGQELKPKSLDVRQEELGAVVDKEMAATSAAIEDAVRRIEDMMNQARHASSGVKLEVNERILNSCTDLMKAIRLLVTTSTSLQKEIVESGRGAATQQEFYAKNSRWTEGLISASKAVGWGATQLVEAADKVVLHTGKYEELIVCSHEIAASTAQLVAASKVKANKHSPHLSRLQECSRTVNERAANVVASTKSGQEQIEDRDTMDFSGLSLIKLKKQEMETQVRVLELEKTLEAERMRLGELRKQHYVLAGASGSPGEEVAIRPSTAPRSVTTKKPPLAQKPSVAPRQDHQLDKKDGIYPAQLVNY
Sequence of UniProt Q9H4G4 (Q9H4G4 whole entry, looked up): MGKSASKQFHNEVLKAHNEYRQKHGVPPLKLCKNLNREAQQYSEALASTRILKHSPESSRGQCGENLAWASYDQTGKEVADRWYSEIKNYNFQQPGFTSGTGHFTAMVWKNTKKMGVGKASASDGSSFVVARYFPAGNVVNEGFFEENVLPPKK
Sequence of UniProt Q16774 (Q16774 whole entry, looked up): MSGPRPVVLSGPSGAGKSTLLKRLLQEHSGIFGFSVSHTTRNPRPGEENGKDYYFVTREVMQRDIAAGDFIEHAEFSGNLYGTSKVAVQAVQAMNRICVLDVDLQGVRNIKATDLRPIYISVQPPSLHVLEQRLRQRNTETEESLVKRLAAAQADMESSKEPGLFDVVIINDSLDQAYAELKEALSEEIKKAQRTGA
Sequence of UniProt Q92769 (Q92769 whole entry, looked up): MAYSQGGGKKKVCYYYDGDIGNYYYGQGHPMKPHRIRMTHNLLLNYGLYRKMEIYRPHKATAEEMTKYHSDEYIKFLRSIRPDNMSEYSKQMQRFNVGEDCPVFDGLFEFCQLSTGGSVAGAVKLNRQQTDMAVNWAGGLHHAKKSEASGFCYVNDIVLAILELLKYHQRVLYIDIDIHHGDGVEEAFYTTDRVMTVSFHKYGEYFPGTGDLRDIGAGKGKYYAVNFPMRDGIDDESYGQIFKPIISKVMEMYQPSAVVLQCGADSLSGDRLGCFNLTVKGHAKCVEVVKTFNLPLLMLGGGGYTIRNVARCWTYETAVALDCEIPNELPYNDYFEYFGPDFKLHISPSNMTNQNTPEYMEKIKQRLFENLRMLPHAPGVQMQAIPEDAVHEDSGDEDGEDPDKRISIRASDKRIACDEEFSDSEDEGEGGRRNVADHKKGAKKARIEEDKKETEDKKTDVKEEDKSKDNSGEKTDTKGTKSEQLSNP
Sequence of UniProt P06865 (P06865 whole entry, looked up): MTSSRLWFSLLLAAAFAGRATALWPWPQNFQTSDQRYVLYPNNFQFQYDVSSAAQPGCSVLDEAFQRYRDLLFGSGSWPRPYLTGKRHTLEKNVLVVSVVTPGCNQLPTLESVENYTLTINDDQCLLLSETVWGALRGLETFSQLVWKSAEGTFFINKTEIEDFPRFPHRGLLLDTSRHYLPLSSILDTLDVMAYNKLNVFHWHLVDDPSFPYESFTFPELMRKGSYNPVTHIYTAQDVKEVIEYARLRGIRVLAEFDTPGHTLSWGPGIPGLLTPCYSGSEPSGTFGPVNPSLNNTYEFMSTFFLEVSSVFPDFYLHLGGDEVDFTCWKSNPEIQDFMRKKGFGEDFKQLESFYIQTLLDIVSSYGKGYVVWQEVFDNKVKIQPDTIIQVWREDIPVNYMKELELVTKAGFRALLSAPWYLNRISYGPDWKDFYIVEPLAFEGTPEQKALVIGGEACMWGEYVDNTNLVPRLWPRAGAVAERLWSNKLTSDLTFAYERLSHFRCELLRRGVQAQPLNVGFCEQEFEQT

Target | log2 fold change (IRAK-1-4 Inhibitor I) | log2 fold change (ibrutinib) | log2 fold change [1] | log2 fold change (ralimetinib) | log2 fold change [2] | log2 fold change [3] | log2 fold change [4] | log2 fold change (pinometostat) | log2 fold change [5] | log2 fold change [6] | log2 fold change [7] | log2 fold change [8] | log2 fold change [9] | log2 fold change [10] | log2 fold change (Nexturastat A) | log2 fold change (vemurafenib) | log2 fold change [11] | log2 fold change [12] | log2 fold change (givinostat) | log2 fold change (barasertib)
HSPA8 (UniProt P11142) | 0.032 | -0.015 | 0.014 | -0.004 | 0.029 | 0.037 | -0.013 | -0.023 | -0.009 | -0.016 | 0.021 | 0.005 | -0.025 | 0.011 | -0.011 | -0.008 | -0.02 | 0.04 | -0.02 | -0.005
HEXA (UniProt P06865) | 0.013 | 0.004 | 0.018 | -0.062 | 0.024 | -0.179 | 0.032 | -0.043 | -0.003 | -0.05 | -0.046 | 0.022 | -0.019 | 0.004 | -0.035 | -0.006 | -0.023 | -0.023 | -0.018 | -0.001
GOLGA8R (UniProt I6L899) | 0.003 | 0.04 | -0.106 | 0.247 | – | 0.227 | 0.177 | 0.035 | – | 0.201 | – | -0.037 | 0.041 | -0.205 | – | 0.06 | -0.086 | – | 0.223 | 0.048
HDAC2 (UniProt Q92769) | 0 | -0.015 | -0.046 | -0.004 | 0.01 | 0.007 | -0.04 | -0.01 | -0.006 | 0 | -0.051 | -0.001 | 0.015 | -0.006 | 0.856 (active) | -0.005 | 0.019 | -0.018 | – | -0.039
GLIPR2 (UniProt Q9H4G4) | 0.038 | -0.047 | -0.01 | 0.04 | 0.06 | -0.35 (active) | 0.012 | 0.03 | – | 0.061 | 0.156 | -0.152 | -0.054 | -0.032 | 0.062 | 0.092 | -0.014 | 0.028 | 0.009 | 0
GTPBP6 (UniProt O43824) | -0.043 | -0.081 | 0.028 | 0.039 | 0.111 | 0.204 | 0.024 | 0.062 | 0.112 | 0.013 | 0.038 | 0.014 | – | -0.042 | -0.037 | 0.015 | – | 0.006 | -0.062 | -0.015
GTF2A1 (UniProt P52655) | 0.068 | 0.03 | 0.013 | -0.142 | -0.106 | 0.022 | -0.06 | 0.035 | 0.014 | -0.415 (active) | -0.086 | -0.05 | -0.023 | -0.006 | 0.077 | 0.005 | -0.057 | -0.011 | -0.01 | 0.021
HDAC1 (UniProt Q13547) | -0.033 | -0.052 | 0.056 | 0.02 | -0.021 | -0.009 | -0.067 | 0.03 | 0.003 | 0.023 | -0.11 | -0.039 | 0.051 | 0.034 | 1.45 (active) | 0.051 | 0.14 | -0.118 | – | 0.024
FUT8 (UniProt Q9BYC5) | -0.02 | 0.064 | -0.098 | -0.087 | 0.019 | -0.133 | 0.053 | 0.065 | 0.105 | 0.077 | -0.05 | -0.047 | – | 0.037 | 0.064 | -0.417 | – | 0.048 | -0.048 | -0.014
GUK1 isoform 2 (UniProt Q16774) | -0.076 | -0.033 | -0.162 | 0.038 | -0.234 | -0.033 | 0.167 | -0.037 | -0.074 | 0.092 | 0.173 | -0.062 | -0.018 | 0.093 | -0.065 | 0.118 | -0.002 | 0.026 | 0.072 | -0.018
GLS (UniProt O94925) | 0.051 | -0.096 | 0.002 | -0.071 | -0.14 | 0.004 | 0.032 | -0.037 | 0.008 | 0.002 | -0.013 | -0.072 | -0.024 | 0.034 | -0.065 | 0.096 | 0.132 | 0.062 | 0.041 | 0.054
GYG1 (UniProt P46976) | -0.055 | 0.025 | -0.29 | 0.176 | 0.029 | -0.114 | 0.064 | 0.125 | 0.03 | 0.035 | 0.209 | 0.035 | -0.041 | -0.029 | 0.146 | 0.014 | 0.046 | 0.101 | 0.027 | -0.037
GMEB1 (UniProt Q9Y692) | -0.033 | -0.031 | -0.021 | 0.01 | -0.039 | -0.044 | -0.031 | 0.022 | 0.011 | -0.297 (active) | 0.088 | 0.041 | 0.04 | 0.014 | -0.041 | -0.048 | 0.154 | 0.047 | 0.058 | 0.008
FASTKD1 (UniProt Q53R41) | 0.016 | -0.186 | -0.043 | 0.013 | -0.316 | -0.047 | 0.116 | 0.038 | -0.345 | 0.2 | -0.066 | -0.138 | – | 0.017 | 0.013 | 0.065 | – | – | 0.156 | 0.096
GTF2E2 (UniProt P29084) | -0.041 | -0.008 | -0.104 | -0.012 | -0.033 | -0.137 | 0.075 | 0.056 | 0.001 | 0.056 | 0.045 | -0.068 | -0.01 | 0.02 | 0.082 | 0.057 | -0.039 | 0.055 | 0.059 | 0.035
HIP1R (UniProt O75146) | 0.029 | -0.027 | -0.022 | 0.01 | -0.034 | -0.059 | -0.003 | 0 | -0.004 | 0.138 | -0.028 | -0.053 | 0.003 | -0.002 | -0.047 | -0.026 | 0.036 | -0.006 | 0.059 | 0.041
